# In PMC7862700, “An all-to-all approach to the identification of sequence-specific readers for epigenetic DNA modifications on cytosine”:
# Tests used:
# Test in all cases: DAPPL (digital affinity profiling via proximity ligation, sequencing); 10 mM Tris-HCl pH 7.5, 50 mM NaCl, 1 mM DTT, 4% glycerol, room temperature, 30 min; GST-TFs on glutathione beads, 16-mer random dsDNA library, 0.1% formaldehyde crosslink after washing; high values mean tight binding
# FEV = biological target: T1, FEV (Homo sapiens, UniProt Q99581 1-238); details: protein: recombinant; tags: N-terminal GST; dsDNA, one strand shown
# T1 sequence: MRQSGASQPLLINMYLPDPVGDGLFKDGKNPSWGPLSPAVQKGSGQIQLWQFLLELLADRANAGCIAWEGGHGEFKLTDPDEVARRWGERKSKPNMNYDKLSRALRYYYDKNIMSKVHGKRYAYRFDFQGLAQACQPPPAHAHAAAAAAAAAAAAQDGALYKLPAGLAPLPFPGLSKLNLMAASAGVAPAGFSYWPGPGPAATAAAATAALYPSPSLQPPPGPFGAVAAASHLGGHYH
# Outline: (§1)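 Each value of binding signal is a hexamer's read frequency for a factor divided by the same hexamer's frequency in the tag-only sample. Barcoded, bead-captured GST fusions of human transcription factors made in yeast were pooled with that sample and incubated with 200 nmole of a random double-stranded 16-mer DNA library in Tris/NaCl/DTT/glycerol buffer at room temperature for 30 min. Washing, 0.1% formaldehyde crosslinking, proximity ligation, PCR and Illumina NextSeq500 sequencing followed.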
# ETV5 = ETV5 (Homo sapiens, UniProt P41161 1-510); details: protein: recombinant; tags: N-terminal GST; dsDNA, one strand shown
# Sequence of ETV5 (P41161 whole entry): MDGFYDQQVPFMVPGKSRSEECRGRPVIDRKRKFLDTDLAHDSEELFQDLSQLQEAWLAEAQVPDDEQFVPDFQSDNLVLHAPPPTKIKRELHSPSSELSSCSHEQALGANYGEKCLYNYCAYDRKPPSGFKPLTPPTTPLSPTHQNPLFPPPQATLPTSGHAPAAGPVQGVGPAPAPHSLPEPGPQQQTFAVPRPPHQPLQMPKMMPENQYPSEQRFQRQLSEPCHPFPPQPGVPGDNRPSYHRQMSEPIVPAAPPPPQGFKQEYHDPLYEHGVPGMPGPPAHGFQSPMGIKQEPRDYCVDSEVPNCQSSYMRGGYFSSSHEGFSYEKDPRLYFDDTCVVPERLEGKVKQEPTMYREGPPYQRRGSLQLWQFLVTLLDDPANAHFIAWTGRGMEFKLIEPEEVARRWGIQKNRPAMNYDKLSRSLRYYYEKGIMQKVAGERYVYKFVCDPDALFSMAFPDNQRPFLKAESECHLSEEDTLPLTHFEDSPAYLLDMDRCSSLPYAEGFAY
# Outline: as §1
# HSF1 = HSF1 (Homo sapiens, UniProt Q00613 1-529); details: protein: recombinant; tags: N-terminal GST; chain copies: 3; dsDNA, one strand shown
# Sequence of HSF1 (Q00613 whole entry): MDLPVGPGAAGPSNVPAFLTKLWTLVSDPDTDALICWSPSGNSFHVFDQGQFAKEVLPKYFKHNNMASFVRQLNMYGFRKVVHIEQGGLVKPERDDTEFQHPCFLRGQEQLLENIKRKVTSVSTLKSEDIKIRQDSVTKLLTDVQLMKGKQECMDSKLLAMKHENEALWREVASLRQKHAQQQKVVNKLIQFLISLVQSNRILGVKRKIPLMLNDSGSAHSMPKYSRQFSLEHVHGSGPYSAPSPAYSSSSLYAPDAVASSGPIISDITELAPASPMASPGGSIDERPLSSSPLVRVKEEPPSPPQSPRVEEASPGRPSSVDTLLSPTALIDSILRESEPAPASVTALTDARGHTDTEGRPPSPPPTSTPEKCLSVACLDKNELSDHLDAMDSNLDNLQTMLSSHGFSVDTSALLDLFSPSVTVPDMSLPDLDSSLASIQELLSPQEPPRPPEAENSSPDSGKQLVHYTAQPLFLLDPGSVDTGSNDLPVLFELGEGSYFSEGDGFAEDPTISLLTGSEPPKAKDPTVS
# Outline: as §1
# SPIC = biological target: T2, SPIC (Homo sapiens, UniProt Q8N5J4 1-248); details: protein: recombinant; tags: N-terminal GST; dsDNA, one strand shown
# T2 sequence: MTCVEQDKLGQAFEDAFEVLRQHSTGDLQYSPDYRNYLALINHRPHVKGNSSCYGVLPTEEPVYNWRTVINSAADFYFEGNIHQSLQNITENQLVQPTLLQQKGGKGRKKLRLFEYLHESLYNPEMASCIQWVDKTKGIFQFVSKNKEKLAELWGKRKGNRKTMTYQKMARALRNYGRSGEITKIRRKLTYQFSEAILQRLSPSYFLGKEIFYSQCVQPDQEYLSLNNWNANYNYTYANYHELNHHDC
# Outline: as §1
# ELF4 = ELF4 (Homo sapiens, UniProt Q99607 1-663); details: protein: recombinant; tags: N-terminal GST; dsDNA, one strand shown
# Sequence of ELF4 (Q99607 whole entry): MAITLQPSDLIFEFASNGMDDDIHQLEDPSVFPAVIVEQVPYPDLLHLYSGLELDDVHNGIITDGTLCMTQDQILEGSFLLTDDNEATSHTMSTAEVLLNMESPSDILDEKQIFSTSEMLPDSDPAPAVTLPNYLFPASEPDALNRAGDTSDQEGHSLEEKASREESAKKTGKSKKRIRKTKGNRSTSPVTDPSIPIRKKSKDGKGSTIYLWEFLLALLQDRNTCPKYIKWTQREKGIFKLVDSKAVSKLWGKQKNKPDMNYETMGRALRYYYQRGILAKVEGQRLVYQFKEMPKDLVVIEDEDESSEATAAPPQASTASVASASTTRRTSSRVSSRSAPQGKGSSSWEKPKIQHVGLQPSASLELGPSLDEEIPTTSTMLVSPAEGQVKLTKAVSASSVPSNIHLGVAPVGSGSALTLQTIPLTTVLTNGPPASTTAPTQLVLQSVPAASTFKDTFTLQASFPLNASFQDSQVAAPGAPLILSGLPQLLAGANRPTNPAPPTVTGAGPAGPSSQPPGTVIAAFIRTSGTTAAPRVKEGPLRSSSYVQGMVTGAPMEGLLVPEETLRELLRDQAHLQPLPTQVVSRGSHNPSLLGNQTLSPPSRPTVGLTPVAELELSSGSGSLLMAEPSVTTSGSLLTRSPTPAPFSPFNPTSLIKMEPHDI
# Outline: as §1
# ELK4 = biological target: T3, ELK4 (Homo sapiens, UniProt P28324-2 1-405); details: protein: recombinant; tags: N-terminal GST; dsDNA, one strand shown
# T3 sequence: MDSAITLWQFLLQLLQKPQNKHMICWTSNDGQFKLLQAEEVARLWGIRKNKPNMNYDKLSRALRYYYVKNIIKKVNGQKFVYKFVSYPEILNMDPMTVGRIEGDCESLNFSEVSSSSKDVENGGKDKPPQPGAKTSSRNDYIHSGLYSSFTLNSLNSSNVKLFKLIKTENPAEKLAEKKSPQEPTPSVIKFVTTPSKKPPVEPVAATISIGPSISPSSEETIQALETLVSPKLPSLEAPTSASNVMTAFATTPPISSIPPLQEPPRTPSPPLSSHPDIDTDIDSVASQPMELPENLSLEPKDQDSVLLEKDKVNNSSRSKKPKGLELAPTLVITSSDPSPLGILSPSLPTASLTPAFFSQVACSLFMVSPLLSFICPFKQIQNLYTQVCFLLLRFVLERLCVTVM
# Outline: as §1
# ETV2 = biological target: T4, ETV2 (Homo sapiens, UniProt O00321 1-342); details: protein: recombinant; tags: N-terminal GST; dsDNA, one strand shown
# T4 sequence: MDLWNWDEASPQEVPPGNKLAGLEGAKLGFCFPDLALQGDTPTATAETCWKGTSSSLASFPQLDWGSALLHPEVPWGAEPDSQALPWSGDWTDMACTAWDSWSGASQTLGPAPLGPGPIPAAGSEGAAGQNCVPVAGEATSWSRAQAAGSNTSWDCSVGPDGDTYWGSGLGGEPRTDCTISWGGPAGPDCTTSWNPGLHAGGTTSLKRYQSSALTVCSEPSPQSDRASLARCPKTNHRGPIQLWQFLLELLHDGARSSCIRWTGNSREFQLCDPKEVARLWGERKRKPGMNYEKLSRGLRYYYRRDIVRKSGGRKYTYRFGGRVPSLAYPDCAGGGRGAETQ
# Outline: as §1
# ELF3 = biological target: T5, ELF3 (Homo sapiens, UniProt P78545 1-371); details: protein: recombinant; tags: N-terminal GST; dsDNA, one strand shown
# T5 sequence: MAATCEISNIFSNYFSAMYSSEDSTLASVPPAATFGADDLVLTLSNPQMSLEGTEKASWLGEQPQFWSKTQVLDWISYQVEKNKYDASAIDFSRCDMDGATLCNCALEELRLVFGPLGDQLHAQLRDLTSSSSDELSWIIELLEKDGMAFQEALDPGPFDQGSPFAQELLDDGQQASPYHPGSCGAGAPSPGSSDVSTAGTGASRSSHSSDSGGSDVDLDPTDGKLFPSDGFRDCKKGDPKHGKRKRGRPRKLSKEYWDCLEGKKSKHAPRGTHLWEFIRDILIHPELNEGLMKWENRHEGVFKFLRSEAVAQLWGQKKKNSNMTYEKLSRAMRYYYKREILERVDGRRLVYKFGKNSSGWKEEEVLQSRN
# Outline: as §1
# CRX = CRX (Homo sapiens, UniProt O43186 1-299); details: protein: recombinant; tags: N-terminal GST; dsDNA, one strand shown
# Sequence of CRX (O43186 whole entry): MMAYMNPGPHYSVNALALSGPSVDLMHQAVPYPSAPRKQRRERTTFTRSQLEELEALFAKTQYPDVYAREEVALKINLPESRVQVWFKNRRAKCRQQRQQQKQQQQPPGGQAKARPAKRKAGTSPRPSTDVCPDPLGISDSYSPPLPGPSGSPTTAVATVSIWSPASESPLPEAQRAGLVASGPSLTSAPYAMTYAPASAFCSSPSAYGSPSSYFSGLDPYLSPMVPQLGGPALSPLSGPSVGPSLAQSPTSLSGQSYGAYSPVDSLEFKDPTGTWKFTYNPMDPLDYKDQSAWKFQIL
# Outline: as §1
# ETV1 = ETV1 (Homo sapiens, UniProt P50549 1-477); details: protein: recombinant; tags: N-terminal GST; dsDNA, one strand shown
# Sequence of ETV1 (P50549 whole entry): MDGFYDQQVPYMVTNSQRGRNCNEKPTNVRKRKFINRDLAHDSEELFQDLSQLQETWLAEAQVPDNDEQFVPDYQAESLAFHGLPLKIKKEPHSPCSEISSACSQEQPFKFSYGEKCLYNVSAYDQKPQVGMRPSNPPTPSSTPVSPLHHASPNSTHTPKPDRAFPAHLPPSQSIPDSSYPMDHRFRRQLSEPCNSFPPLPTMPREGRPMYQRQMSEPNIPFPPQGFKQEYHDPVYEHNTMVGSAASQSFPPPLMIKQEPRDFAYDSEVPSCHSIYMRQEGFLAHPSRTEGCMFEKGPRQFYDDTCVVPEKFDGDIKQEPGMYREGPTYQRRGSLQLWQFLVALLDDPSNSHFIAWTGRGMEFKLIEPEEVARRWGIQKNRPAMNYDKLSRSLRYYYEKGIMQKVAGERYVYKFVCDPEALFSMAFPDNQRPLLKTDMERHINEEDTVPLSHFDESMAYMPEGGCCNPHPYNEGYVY
# Outline: as §1
# ERF = biological target: T6, ERF (Homo sapiens, UniProt P50548 1-548); details: protein: recombinant; tags: N-terminal GST; dsDNA, one strand shown
# T6 sequence: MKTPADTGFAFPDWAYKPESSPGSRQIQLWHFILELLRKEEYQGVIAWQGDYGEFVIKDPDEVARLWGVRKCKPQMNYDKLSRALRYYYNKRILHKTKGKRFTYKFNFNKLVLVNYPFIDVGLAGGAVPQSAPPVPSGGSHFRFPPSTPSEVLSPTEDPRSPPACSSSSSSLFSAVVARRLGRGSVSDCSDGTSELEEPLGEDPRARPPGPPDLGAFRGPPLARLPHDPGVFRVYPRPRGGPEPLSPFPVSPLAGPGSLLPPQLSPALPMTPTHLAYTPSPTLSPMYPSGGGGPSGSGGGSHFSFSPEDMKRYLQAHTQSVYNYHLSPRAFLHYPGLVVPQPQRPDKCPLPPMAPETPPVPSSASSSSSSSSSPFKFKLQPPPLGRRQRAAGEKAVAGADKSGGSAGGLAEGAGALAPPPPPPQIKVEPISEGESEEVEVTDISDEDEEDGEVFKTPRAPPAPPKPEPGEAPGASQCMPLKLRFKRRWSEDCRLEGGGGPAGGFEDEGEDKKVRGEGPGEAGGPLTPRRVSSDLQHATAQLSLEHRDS
# Outline: as §1
# ETV3L = biological target: T7, ETV3L (Homo sapiens, UniProt Q6ZN32 1-361); details: protein: recombinant; tags: N-terminal GST; dsDNA, one strand shown
# T7 sequence: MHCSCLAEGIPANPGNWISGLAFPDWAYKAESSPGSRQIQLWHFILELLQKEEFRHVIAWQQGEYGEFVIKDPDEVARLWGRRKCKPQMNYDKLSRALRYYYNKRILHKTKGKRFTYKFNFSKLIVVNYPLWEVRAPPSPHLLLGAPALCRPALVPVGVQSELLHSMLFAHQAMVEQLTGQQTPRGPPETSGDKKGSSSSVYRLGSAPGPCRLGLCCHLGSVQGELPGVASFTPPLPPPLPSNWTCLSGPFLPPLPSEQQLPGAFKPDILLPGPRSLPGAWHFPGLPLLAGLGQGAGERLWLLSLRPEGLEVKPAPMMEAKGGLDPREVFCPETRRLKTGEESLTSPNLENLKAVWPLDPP
# Outline: as §1
# ETS2 = biological target: T8, ETS2 (Homo sapiens, UniProt P15036 1-469); details: protein: recombinant; tags: N-terminal GST; dsDNA, one strand shown
# T8 sequence: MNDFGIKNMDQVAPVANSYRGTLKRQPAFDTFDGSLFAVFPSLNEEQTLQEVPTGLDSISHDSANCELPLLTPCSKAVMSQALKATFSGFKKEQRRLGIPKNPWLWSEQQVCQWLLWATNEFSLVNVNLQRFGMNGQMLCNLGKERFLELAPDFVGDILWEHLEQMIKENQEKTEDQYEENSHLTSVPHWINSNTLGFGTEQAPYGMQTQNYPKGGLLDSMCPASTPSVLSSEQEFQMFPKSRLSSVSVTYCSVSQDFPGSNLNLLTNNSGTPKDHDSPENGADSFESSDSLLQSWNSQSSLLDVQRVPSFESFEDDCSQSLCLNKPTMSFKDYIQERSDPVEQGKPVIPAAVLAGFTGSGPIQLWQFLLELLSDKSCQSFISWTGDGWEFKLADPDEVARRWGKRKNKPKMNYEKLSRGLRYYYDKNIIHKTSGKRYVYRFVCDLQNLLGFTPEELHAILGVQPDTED
# Outline: as §1
# SPDEF = biological target: T9, SPDEF (Homo sapiens, UniProt O95238 1-335); details: protein: recombinant; tags: N-terminal GST; dsDNA, one strand shown
# T9 sequence: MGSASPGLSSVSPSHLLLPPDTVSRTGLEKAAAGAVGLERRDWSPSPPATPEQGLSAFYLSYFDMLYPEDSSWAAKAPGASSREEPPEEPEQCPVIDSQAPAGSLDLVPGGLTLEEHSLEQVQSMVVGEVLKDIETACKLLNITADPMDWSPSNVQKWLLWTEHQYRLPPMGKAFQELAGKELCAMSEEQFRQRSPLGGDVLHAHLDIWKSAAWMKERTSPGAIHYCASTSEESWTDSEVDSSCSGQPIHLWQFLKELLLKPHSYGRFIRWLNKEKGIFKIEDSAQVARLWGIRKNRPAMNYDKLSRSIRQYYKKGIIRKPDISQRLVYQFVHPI
# Outline: as §1
# ETV7 = biological target: T10, ETV7 (Homo sapiens, UniProt Q9Y603 1-341); details: protein: recombinant; tags: N-terminal GST; dsDNA, one strand shown
# T10 sequence: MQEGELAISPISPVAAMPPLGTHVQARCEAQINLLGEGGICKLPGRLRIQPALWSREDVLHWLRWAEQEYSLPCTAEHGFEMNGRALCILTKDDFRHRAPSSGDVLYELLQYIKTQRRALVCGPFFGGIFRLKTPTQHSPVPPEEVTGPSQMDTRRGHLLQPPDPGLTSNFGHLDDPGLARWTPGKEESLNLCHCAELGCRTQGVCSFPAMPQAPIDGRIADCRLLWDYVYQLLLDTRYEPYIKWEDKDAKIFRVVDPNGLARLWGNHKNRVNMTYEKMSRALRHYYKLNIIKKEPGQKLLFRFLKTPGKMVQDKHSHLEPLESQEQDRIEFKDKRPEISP
# Outline: as §1
# ELF5 = biological target: T11, ELF5 (Homo sapiens, UniProt Q9UKW6-2 1-255); details: protein: recombinant; tags: N-terminal GST; dsDNA, one strand shown
# T11 sequence: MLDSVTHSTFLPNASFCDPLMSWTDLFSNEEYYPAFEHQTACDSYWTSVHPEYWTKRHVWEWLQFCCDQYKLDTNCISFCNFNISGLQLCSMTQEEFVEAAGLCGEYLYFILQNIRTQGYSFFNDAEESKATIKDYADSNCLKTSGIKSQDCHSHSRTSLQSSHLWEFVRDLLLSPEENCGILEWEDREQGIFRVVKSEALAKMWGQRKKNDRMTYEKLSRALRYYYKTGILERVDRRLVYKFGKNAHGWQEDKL
# Outline: as §1
# ETV3 = biological target: T12, ETV3 (Homo sapiens, UniProt P41162-2 1-143); details: protein: recombinant; tags: N-terminal GST; dsDNA, one strand shown
# T12 sequence: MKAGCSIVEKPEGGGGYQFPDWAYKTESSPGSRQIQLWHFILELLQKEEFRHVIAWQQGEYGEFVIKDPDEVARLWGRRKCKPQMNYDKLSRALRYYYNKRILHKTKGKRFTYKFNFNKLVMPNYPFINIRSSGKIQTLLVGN
# Outline: as §1
# ETV6 = ETV6 (Homo sapiens, UniProt P41212 1-452); details: protein: recombinant; tags: N-terminal GST; dsDNA, one strand shown
# Sequence of ETV6 (P41212 whole entry): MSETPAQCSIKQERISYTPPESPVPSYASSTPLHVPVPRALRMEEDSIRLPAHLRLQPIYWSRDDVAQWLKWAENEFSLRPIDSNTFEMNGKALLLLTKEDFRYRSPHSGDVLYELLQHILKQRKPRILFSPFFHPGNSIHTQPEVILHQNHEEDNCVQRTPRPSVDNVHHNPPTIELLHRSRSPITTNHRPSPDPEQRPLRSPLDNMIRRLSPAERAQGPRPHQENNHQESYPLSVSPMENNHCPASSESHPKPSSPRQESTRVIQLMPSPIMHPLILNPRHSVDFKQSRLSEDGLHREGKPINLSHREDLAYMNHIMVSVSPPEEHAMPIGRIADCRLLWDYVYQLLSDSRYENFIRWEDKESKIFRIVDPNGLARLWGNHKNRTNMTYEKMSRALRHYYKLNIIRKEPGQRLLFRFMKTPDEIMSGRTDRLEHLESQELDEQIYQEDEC
# Outline: as §1
sequence,measurement,setting,value
ATATGG,binding signal,FEV,"1.25 fold enrichment (6-mer frequency, TF over GST control)"
same,binding signal,ETV5,"1.3 fold enrichment (6-mer frequency, TF over GST control)"
same,binding signal,HSF1,"1.17 fold enrichment (6-mer frequency, TF over GST control)"
same,binding signal,SPIC,"1.41 fold enrichment (6-mer frequency, TF over GST control)"
same,binding signal,ELF4,"1.35 fold enrichment (6-mer frequency, TF over GST control)"
same,binding signal,ELK4,"1.36 fold enrichment (6-mer frequency, TF over GST control)"
same,binding signal,ETV2,"1.13 fold enrichment (6-mer frequency, TF over GST control)"
same,binding signal,ELF3,"1.36 fold enrichment (6-mer frequency, TF over GST control)"
same,binding signal,CRX,"1.19 fold enrichment (6-mer frequency, TF over GST control)"
same,binding signal,ETV1,"1.17 fold enrichment (6-mer frequency, TF over GST control)"
same,binding signal,ERF,"1.16 fold enrichment (6-mer frequency, TF over GST control)"
same,binding signal,ETV3L,"1.3 fold enrichment (6-mer frequency, TF over GST control)"
same,binding signal,ETS2,"1.32 fold enrichment (6-mer frequency, TF over GST control)"
same,binding signal,SPDEF,"1.3 fold enrichment (6-mer frequency, TF over GST control)"
same,binding signal,ETV7,"1.34 fold enrichment (6-mer frequency, TF over GST control)"
same,binding signal,ELF5,"1.27 fold enrichment (6-mer frequency, TF over GST control)"
same,binding signal,ETV3,"1.35 fold enrichment (6-mer frequency, TF over GST control)"
same,binding signal,ETV6,"1.34 fold enrichment (6-mer frequency, TF over GST control)"
